Algae TAG accum: algal TAG accumulation induction. Chlamydomonas reinhardtii TAG, Nile Red fluorescence, 72 h. AID 1159537. actives 0.84% (n = 44,000). calls only at 10 µM (by protocol); call rule not given here;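 further: hits raise Nile Red signal meaning more stored TAG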
Active calls of the source: *; i = inactive; + = active, no number. Shown is part of a subset that was picked to be rich in hits.

SMILES	Algae TAG accum
OCCN1CCN(Cc2ccc(F)cc2)CC1	i
Cc1ccccc1N1CCN(Cc2ccccc2)CC1	i
COc1ccccc1N1CCN(Cc2ccc(C)cc2)CC1	+
COc1ccc(CNCCc2cccc(F)c2)cc1C	i
O=[N+]([O-])c1ccc(CN2CCN(c3ccc(Cl)cc3)CC2)cc1	i
COc1cccc(N2CCN(Cc3ccc([N+](=O)[O-])cc3)CC2)c1	+
COc1cccc(CN2CCN(c3cccc(Cl)c3)CC2)c1	i
CSc1ccc(CN2CCN(c3ccccc3C)CC2)cc1	i
COc1ccc(CCN(C)Cc2ccc([N+](=O)[O-])cc2)cc1OC	+
COc1ccc(CCN(C)Cc2ccc([N+](=O)[O-])o2)cc1OC	i
O=[N+]([O-])c1ccccc1CN1CCN(Cc2ccccc2)CC1	i
c1ccc(CN2CCN(C3CCCCC3)CC2)cc1	+
COc1ccccc1N1CCN(Cc2ccc(Br)cc2)CC1	i
Clc1ccc(CN2CCN(Cc3ccc4c(c3)OCO4)CC2)cc1	i
Nc1ccc(F)cc1C(=O)c1ccccc1	+
CCN1CCN(Cc2cccs2)CC1	i
CN1CCC(NC2C3CC4CC(C3)CC2C4)CC1 (stereo unspecified)	i
CCc1ccc(CN2CCN(C(C)C)CC2)cc1	i
Cc1cccc(N2CCN(Cc3ccccc3[N+](=O)[O-])CC2)c1C	i
CCOc1ccccc1N1CCN(Cc2ccc(OC)cc2)CC1	i
CCOc1ccc(CN2CCN(c3ccccc3OC)CC2)cc1	+
CCOc1ccc(CN2CCN(c3ccc(OC)cc3)CC2)cc1	i
Cc1nc2ccccc2c(=O)n1-c1ccc([N+](=O)[O-])cc1Br	i
COc1ccccc1N1CCN(Cc2ccc(Cl)cc2)CC1	+
CCc1ccc(CN2CCN(c3ccccc3C)CC2)cc1	+
SMILES	Algae TAG accum
c1cncc(CN2CCN(C3CC4CCC3C4)CC2)c1 (stereo unspecified)	i
CCOc1ccc(Cl)cc1/C=C/[N+](=O)[O-]	i
CCOc1ccccc1N1CCN(Cc2ccccc2F)CC1	i
CCOc1ccccc1CN1CCN(c2ccccc2F)CC1	i
COc1ccccc1N1CCN(Cc2ccc(N(C)C)cc2)CC1	i
CCc1ccc(CN2CCN(CC)CC2)cc1	+
COc1ccc(CNCCc2cccc(F)c2)c(OC)c1	i
CN1CCN(c2ccccc2[N+](=O)[O-])CC1	i
N/C(=N/[N+](=O)[O-])Nc1ccc(NC(=O)c2ccco2)cc1	i
CC(=O)c1ccc(OC(=O)N(C)C)cc1	i
Fc1ccccc1N1CCN(Cc2ccc(Cl)cc2)CC1	i
COC(=O)Nc1cc(N/C(N)=N\[N+](=O)[O-])ccc1C	i
CN(C)c1ccc(CN2CCN(Cc3ccccc3)CC2)cc1	i
Fc1ccc(N2CCN(Cc3ccccc3)CC2)cc1	+
O=[N+]([O-])c1ccc(N2CCCC(O)C2)c2cccnc12 (stereo unspecified)	i
Clc1ccc(CN2CCN(c3ccccc3)CC2)cc1Cl	i
Cc1ccccc1N1CCN(Cc2ccc(Br)cc2)CC1	i
COCC(C)NC1CC2CCC1C2 (stereo unspecified)	i
COc1cccc(CNCCc2ccccc2F)c1	i
COc1ccc(-c2nc3ccccc3c(=O)n2-c2cccc(OC)c2)cc1	i
N/C(=N/[N+](=O)[O-])N1CCN(C(=O)c2cccc([N+](=O)[O-])c2)CC1	i
Cc1cnc(NC(=O)c2c(O)c3ccccc3n(CCC(C)C)c2=O)s1	i
CC(C)c1ccc(CN2CCN(c3ccccc3)CC2)cc1	i
COc1ccccc1N1CCN(Cc2ccc(Cl)c(Cl)c2)CC1	i
Oc1ccc(Br)cc1CN1CCN(Cc2ccccc2)CC1	i
SMILES	Algae TAG accum
CC(C)c1ccc(CN2CCN(CCO)CC2)cc1	+
COc1cc(Br)cc(/C=C/[N+](=O)[O-])c1O	i
Cc1cccc(N2CCN(Cc3cc(Br)ccc3O)CC2)c1C	i
CCOc1ccccc1CN1CCN(c2ccccc2C)CC1	i
O=[N+]([O-])c1ccc(CNCCc2ccc(Cl)cc2)cc1	i
CCN(CC)c1ccc(CN2CCN(c3ccccc3)CC2)cc1	i
CC1CN(C2CCN(C)CC2)CC(C)O1 (stereo unspecified)	i
O=c1c2ccccc2nc(C=Cc2ccccc2Cl)n1-c1ccccc1[N+](=O)[O-]	i
CN1CCN(c2ccc([N+](=O)[O-])c(N3CCCCC3)c2)CC1	+
CN1CCN(Cc2c(Cl)cccc2Cl)CC1	i
CN1CCN(Cc2ccccc2)CC1	i
O=[N+]([O-])c1ccc(N2CCN(Cc3ccc(Cl)cc3)CC2)cc1	i
CCN1CCN(Cc2ccc([N+](=O)[O-])cc2)CC1	i
Fc1ccc(CN2CCN(c3cccc(Cl)c3)CC2)cc1	+
Cc1cccc(N2CCN(CCc3ccccc3)CC2)c1C	i
Cc1ccc(CN2CCN(c3ccc(Cl)cc3)CC2)cc1	i
Cc1cc(N2CCN(C)CC2)c(F)cc1[N+](=O)[O-]	i
Brc1ccc(CN2CCN(c3ccccc3)CC2)cc1	+
COc1ccc(CN2CCN(c3ccccc3OC)CC2)cc1C	i
CC(C)c1ccc(CN2CCN(C)CC2)cc1	+
COc1ccc(CN2CCN(c3cccc(Cl)c3)CC2)cc1O	i
CN1CCN(c2ccc([N+](=O)[O-])cc2F)CC1	i
CCC(N)C(=O)c1ccc(Br)cc1 (stereo unspecified)	i
O=[N+]([O-])c1ccc(N2CCN(Cc3cccc(F)c3)CC2)cc1	i
CCCSc1nc2ccccc2c(=O)n1-c1ccccc1	i
SMILES	Algae TAG accum
CCN1CCC(O)(c2ccc(F)cc2)C(C(=O)c2ccc(F)cc2)C1 (stereo unspecified)	i
O=[N+]([O-])c1cccc(CNCCc2ccc(F)cc2)c1	i
O=[N+]([O-])c1ccc(CN2CCN(c3ccccc3)CC2)cc1	+
OC1CCN(CCc2ccccc2)CC1	i
Oc1ccc(Cl)cc1CN1CCN(Cc2ccccc2)CC1	+
CCCSc1nc2ccccc2c(=O)n1-c1ccc(C)cc1	i
COc1ccc(OC)c(CNCCc2cccc(F)c2)c1	i
COc1ccc(CN2CCN(C)CC2)cc1	i
COc1ccccc1-n1c(/C=C/c2ccc3c(c2)OCO3)nc2ccccc2c1=O	i
COc1ccc(N2CCN(Cc3ccc(Cl)c(Cl)c3)CC2)cc1	i
O=[N+]([O-])c1ccc(N2CCN(Cc3cccc(Cl)c3)CC2)cc1	i
Cc1ccc(CN2CCN(c3ccccc3C)CC2)cc1	i
Cc1ccccc1N1CCN(Cc2cccc([N+](=O)[O-])c2)CC1	i
CCC(C)N1CCN(Cc2ccc([N+](=O)[O-])cc2)CC1 (stereo unspecified)	+
COc1ccc(Br)cc1CN1CCN(c2ccc(F)cc2)CC1	i

Compound activity: PubChem, DiRusso Lab, Biochemistry Department, University of Nebraska
